# Results: ChEMBL document CHEMBL3988442, “University of Dundee, Small-Polar-MMV Screening Library” (2021)
# Out of some 48,000 compounds screened, about 13,000 (27%) showed an effect of 50% or more. This is one part of the list.
# Tested on: Wolbachia pipientis
# Experiment: Anti-Wolbachia Cell-Based Screen
# Format: functional
# Parameters: scale not given: in the data most compounds retested in dose-response had high values
# Details: 5 µM
row,Structure (SMILES),Percent Effect
1,c1cncc(COCC2CN(Cc3ccsc3)Cc3ccnn3C2)c1 (configuration not stated),-8.281%
2,Cc1nn(-c2ccccc2)nc1C(=O)N1CCCC1c1cnn(C)c1 (configuration not stated),5.794%
3,Cc1ccc(N2C[C@@H]3CN(C(=O)c4ccccc4)CCO[C@@H]3C2)nn1.O=C(O)C(F)(F)F,-9.523%
4,O=C(CO)N1CCCC2(CCN(c3ccsc3)C2=O)C1 (configuration not stated),-8.553%
5,Cl.c1cnc(Nc2cncc(C3CCCN3)n2)cn1 (configuration not stated),154.6%
6,CNC(=O)CN1CCCC(Cc2ccccc2OC)C1 (configuration not stated),4.844%
7,CC(C)CN1CCCn2nc(CNC(=O)NC(C)(C)C)cc2C1,-2.187%
8,COCc1nc(CN2CCC3(CCCO3)CCC2=O)no1 (configuration not stated),-11.19%
9,CCc1ncnc2c1CCN(C(=O)N1CCCC1)CC2,16.14%
10,CC(C)N1CCCCC1c1nc(N(C)C)ncc1I.Cl (configuration not stated),76.51%
11,COCCN1CCC2(CC1)CC(N1CCOCC1)c1ccc(C)cc12.O=C(O)C(F)(F)F.O=C(O)C(F)(F)F (configuration not stated),-12.46%
12,N#Cc1ccc(OCC(=O)N2CCCC(n3cccn3)C2)cc1 (configuration not stated),-1.98%
13,Cc1cc(C(=O)N2CCCC(c3ccc(C(=O)O)cc3)C2)c(C)o1 (configuration not stated),108.3%
14,COc1ccc(CNC2CCN(CCc3ccncc3)CC2)cc1O,-10.08%
15,CN(C)S(=O)(=O)N1CC(c2nc(-c3ccsc3)no2)C1,-5.352%
16,Cc1cnn(Cc2cc(F)ccc2F)c1NC(=O)CNC(=O)C1CC1,-28.4%
17,Cc1ccsc1C(=O)N1CCn2cnc(COCC3CC3)c2C1,0.0867%
18,O=C(O)C(F)(F)F.O=C(O)C(F)(F)F.c1cnn(Cc2cnc3n2CCN(CC2CCCCC2)C3)c1,-2.959%
19,Cc1nn(-c2ccccc2)c2c1C(c1ccc(C(=O)O)cc1)CC(=O)N2 (configuration not stated),-3.155%
20,CCC(=O)Nc1cccc(OCC(=O)N2CC=CC2C(C)C)c1 (configuration not stated),89.02%
21,Cc1nn2c(N3CCC(O)CC3)cc(-c3ccccc3)nc2c1C,1.799%
22,O=C1C=CC=N/C1=C(/O)NCCNS(=O)(=O)N1CCCCCC1,-2.703%
23,CC(=O)NCc1ccc(C(=O)N2CCCC2c2cnn(C)c2)cc1 (configuration not stated),89.24%

row,Structure (SMILES),Percent Effect
1,CCOCCNC(=O)CCC1CCCO1 (configuration not stated),-23.31%
2,O=C(CCSc1ccccc1)NCC1CCN(Cc2ccsc2)CC1,78.72%
3,COc1cccc2ccc(N3CCC(O)(C(=O)O)CC3)nc12,85.02%
4,Clc1snnc1CN1CCOC(CNc2cccnn2)C1 (configuration not stated),-2.392%
5,O=C(O)C(F)(F)F.O=C(c1ccoc1)N1CCOC2(COCCN(c3ncccn3)C2)C1 (configuration not stated),21.15%
6,CC(C)C(Nc1nc(C(F)(F)F)nc2ccccc12)C(=O)O (configuration not stated),2.163%
7,CC(c1ccccn1)N(C)Cc1ccc(-n2cncn2)cc1 (configuration not stated),115.2%
8,O=C(Cn1cnc(NC(=O)c2ccccn2)n1)NCc1ccccc1,11.88%
9,Cc1ccc(-c2noc(C(O)CC(C)C)n2)nn1 (configuration not stated),-5.785%
10,CCCS(=O)(=O)N1CCC2(CC(C(=O)NCc3cccnc3)=NO2)C1 (configuration not stated),-9.91%
11,Cc1ccc(NC2CCN(C(=O)COc3ccccc3)CC2)nn1,80.33%
12,Cc1cc(C)c(C#N)c(N2CCC3(CCCN(CCO)C3=O)C2)n1 (configuration not stated),111.5%
13,CSCCCN1CCc2nc(N(C)C)nc(N3CCC(O)CC3)c2C1,3.21%
14,Cc1cc(CNCc2c(C)nn(C)c2N2CCOCC2)no1,-8.986%
15,CC(=O)CCCC(=O)N(Cc1ccsc1)CC(C)C,-0.6388%
16,Cc1nc(C2(O)CCCNCC2)sc1CCOc1ccc(Cl)cc1.Cl (configuration not stated),-4.713%
17,CC(c1cccc(Cl)c1)N1CCN(S(C)(=O)=O)CC1 (configuration not stated),0.53%
18,N[C@@H](Cc1c[nH]cn1)C(=O)N1CCC(Oc2ccc(F)cc2)CC1,142.9%
19,Cc1ccccc1CN(CCN(C)C)Cc1ccc(S(C)(=O)=O)cc1,-5.606%
20,Cc1noc(C)c1CN1CCn2cc(CN3CCOCC3)nc2C1,95.37%
21,COCCN(Cc1sccc1C)C(=O)C1CCCN(C(N)=O)C1 (configuration not stated),10.64%
22,Cc1noc(C)c1-c1cccc(C2CN(CC(=O)N(C)C)CCO2)n1.O=CO (configuration not stated),138.9%
23,CN1CCCCC1Cc1nc2c(cc1C(N)=O)CCC2 (configuration not stated),-3.187%

row,Structure (SMILES),Percent Effect
1,CC(OCC1CC1)C(=O)Nc1ccn(Cc2ccccc2)n1 (configuration not stated),-8.999%
2,CN(C)C(=O)[C@@H]1CCO[C@@H]2CCN(Cc3ccccc3)C[C@@H]21.O=C(O)C(F)(F)F,-6.959%
3,Cc1ccc(S(=O)(=O)N2CCC(Oc3ccccn3)CC2)c(C)c1,1.938%
4,COc1cc(N2CCC3(CCCN3Cc3ccn(C)n3)CC2)ncn1.O=C(O)C(F)(F)F,-11.95%
5,Cc1nc2ccccc2n(Cc2nnnn2C2CC2)c1=O,11.64%
6,CCC(O)CN1CCN(C(=O)CCSC)CC1 (configuration not stated),1.956%
7,CC(NCc1cnc(C2CCC2)s1)c1cccc(-n2ccnc2)c1 (configuration not stated),-10.94%
8,Cc1ccnc(N2CCN(C[C@]3(O)CCCN4CCCC[C@@H]43)CC2)c1,-8.166%
9,CCS(=O)(=O)N1CCC2(CC(=O)N(c3cccc(C)c3)C2)C1 (configuration not stated),-28.77%
10,Cc1nn(CCC(=O)NC(C(=O)O)c2c(C)n[nH]c2C)c(C)c1C (configuration not stated),9.182%
11,O=C(Nc1cccnc1)Nc1ccn(CC(F)F)n1,-6.683%
12,CCN(CC)C(=O)c1cc(C2CCCN2C)ccn1.O=CO (configuration not stated),-4.853%
13,Cl.O=C(NCc1ccc(Cl)cc1)N1CCN(CC(O)C2CC2)CC1 (configuration not stated),116%
14,Fc1cccc(N2C[C@H]3CCN(c4cccnc4)C[C@H]3C2)c1.O=C(O)C(F)(F)F,6.711%
15,CCC1CCCCCN1C(=O)c1ccc(N2CCC(O)CC2)cc1 (configuration not stated),94.71%
16,CCC(C)(NCc1nc(C)c(C)o1)c1nccs1 (configuration not stated),-14.02%
17,CCN1CC(C(=O)NCc2ccnc(-n3ccnc3C)c2)CC1=O (configuration not stated),5.504%
18,C[C@@H]1CN(C2CCN(Cc3cnc(-c4cccs4)nc3)CC2)C[C@H](C)O1,-8.003%
19,O=C(O)C(F)(F)F.c1cc(CN2C[C@H](OCC3CCOCC3)[C@H]3COC[C@H]32)co1,84.18%
20,c1cn2c(n1)CO[C@@H](CNCc1ccc3c(c1)OCO3)C2,-4.812%
21,Cc1oc(-c2ccco2)nc1CN1CCc2cnc(C(C)C)nc2C1,92.73%
